Only some compounds are listed: those with a hit (about 2.8% of all), similar ones and a draw of the others.
Pol beta inh – blocks human DNA polymerase beta activity | Potency, µM (series often up to 114 µM), for the others: at the highest dose activity change, negative = inhibition, most hits filed as inhibitors | Pol beta primer extension/strand displacement, fluorescence kinetic | hit rate 1.3% among 340,000 | P06746 | AID 485314; also: potency is read from the fitted curve at half-maximal effect; % is scaled to controls: 0 for no effect and ±100 for the full control effect
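Reaction started by 50 nM substrate onto compound-treated Pol beta (10 nM, 15 min preincubation, room temperature); plates read at 0 min and 10 min. Normalized concentration-effect data fitted by four-parameter Hill equation.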
POLI inh – DNA polymerase iota (human) inhibition | Q9UNA4 | Potency, µM (series often up to 115 µM), inactives show at the top dose activity, negative = inhibition, actives largely listed as inhibitors | Pol iota fluorescent replication assay, 10 min | hit rate 1% among 390,000; also: potency is read from the fitted curve at half-maximal effect
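Fluorescent replication assay read twice, at 0 min and 10 min after adding 50 nM (final) substrate. Enzyme (10 nM) and compounds were first incubated 15 min at room temperature; enzyme-free buffer wells were negative controls.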
Pol eta inh – inhibitors of human DNA polymerase eta | Q9Y253 | recombinant Pol eta, fluorescent DNA replication assay | Potency, µM (top dose mostly 114 µM), for the others: top-dose activity change, negative = inhibition, most hits filed as inhibitors | hit rate 1.2% among 390,000 | AID 588591; also: potency is read from the fitted curve at half-maximal effect; % is scaled to controls: 0 for no effect and ±100 for the full control effect
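Fluorescent replication assay: 50 nM final substrate added after a 15 min room-temperature compound preincubation with 10 nM enzyme. Signal taken at 0 min and again at 10 min.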
POLK inh – inhibitors of human DNA polymerase kappa | hit rate 0.53% among 400,000 | purified Pol kappa, fluorescent DNA synthesis assay, 10 min | Potency, µM (doses to about 107 µM), for the others: at the top dose activity, negative = inhibition, actives largely listed as inhibitors | AID 588579 | Q9UBT6; also: potency is read from the fitted curve at half-maximal effect; % is scaled to controls: 0 for no effect and ±100 for the full control effect
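50 nM final substrate added after 15 min RT preincubation of 10 nM Pol kappa with compound; fluorescence read at 0 and 10 min.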
WRN helicase inh – blocks human WRN helicase; hit rate 0.46% among 360,000; WRN helicase unwinding, fluorescent forked duplex, kinetic; Potency, µM (titrated, usually from 114 µM), for inactives: at the highest dose activity change, negative = inhibition, hits mostly inhibitors; Q14191; also: potency is read from the fitted curve at half-maximal effect; % is scaled to controls: 0 for no effect and ±100 for the full control effect; nearly all actives have a fitted effect of over 55% in size
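WRN at 20 nM final was preincubated with compound for 15 min at room temperature; reaction started with 100 nM forked duplex oligonucleotide carrying fluorophore and quencher plus 2 mM ATP (final). Unwinding followed kinetically by red fluorescence (ex 525/em 598 nm).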
PI5P4Ka inh – inhibitors of human PI5P4K alpha; P48426; PI5P4Kalpha enzyme, ADP-Glo luminescence, 60 min; stronger effect = lower value; max response, %; hit rate 1.2% among 330,000; AID 652105; active = max response of -50% or lower; inconclusive = between -30% and -50%; inactive = -30% or higher; also: value at the top dose of about 77 µM; % is scaled to controls: 0 for no effect and ±100 for the full control effect
Target sequence (P48426 whole entry, looked up): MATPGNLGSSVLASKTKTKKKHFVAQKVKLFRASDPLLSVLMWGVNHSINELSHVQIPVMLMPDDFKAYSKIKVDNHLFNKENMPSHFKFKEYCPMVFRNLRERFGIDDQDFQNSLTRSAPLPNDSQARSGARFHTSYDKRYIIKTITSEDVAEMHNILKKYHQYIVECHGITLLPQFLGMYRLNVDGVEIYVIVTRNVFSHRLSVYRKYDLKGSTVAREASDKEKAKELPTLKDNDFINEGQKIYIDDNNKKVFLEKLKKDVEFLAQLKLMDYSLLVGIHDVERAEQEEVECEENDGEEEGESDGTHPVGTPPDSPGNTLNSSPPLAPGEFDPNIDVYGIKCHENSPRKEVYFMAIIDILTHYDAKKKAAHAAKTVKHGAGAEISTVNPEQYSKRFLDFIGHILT
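Compounds were pin-transferred onto PI5P4Kalpha and substrate in HEPES pH 7.4 buffer with EGTA, CHAPS and 5% DMSO. ATP (5 microM final) started the reaction, which ran 60 minutes at room temperature before ADP-Glo detection.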
Starred values were filed as active, the others as inactive; ? = inconclusive; / = no result given; ! = a repeat was not active; [ ] = remark or other dose. Unless noted, calls follow the shape of the dose curve; as a rule, active = well fitted curve in the direction sought with a large enough effect; inconclusive = small, poorly fitted or top-dose-only effect, or another doubt; inactive = no such curve, though single readings can be large; an effect the other way counts as inactive or inconclusive.

SMILES	Pol beta inh	POLI inh	Pol eta inh	POLK inh	WRN helicase inh	PI5P4Ka inh
O=C(NCCc1ccccc1)c1ccc2nc(-c3ccco3)c(-c3ccco3)nc2c1	7.94µM*	?	?	?	?	-63.3*
CCOc1ccc(C(=O)N/N=C/c2cc([N+](=O)[O-])cs2)cc1	14.1µM*	35.5µM*	32.6%	-28.0%	-4.4%[11.6 µM]	2.1
Clc1ccccc1-c1ccc2ncnc(NCc3cccs3)c2c1	/	-5.0%	-8.8%	-12.8%	/	/
CCC1CCCCN1S(=O)(=O)c1ccc(NC(=O)c2nc(S(C)(=O)=O)ncc2Cl)cc1 (stereo unspecified)	1.4%	?	-15.9%	3.3%	-26.2%	-7.7
CCC(C)N1CC(=O)N2C(c3ccc(OC)cc3OC)c3[nH]c4ccccc4c3C[C@H]2C1=O (stereo partly specified)	17.5%	-11.6%	-11.0%	-3.5%	-1.8%	-1.8
Cc1ccnc(NC(=O)CCS(=O)(=O)c2ccccc2)c1	22.4µM*	15.9%	7.2%	-13.0%	-29.7%	-7.6
CC(C)(C)CC(C)(C)N=C1Nc2ccc([N+](=O)[O-])cc2N[C@]12C[C@H]1CCCC(=O)N3CC[C@@H](C2)[C@@H]13	/	24.2%	/	5.0%	/	/
Cc1noc(/C=C/c2ccccc2F)c1S(=O)(=O)N1CCC(C(=O)N2CCOc3ccccc32)CC1	1.3%	167.0%	-15.0%	-11.0%[60.1 µM]	/	/
O=c1c(O)c(-c2ccc(O[C@@H]3O[C@H](CO)[C@@H](O)[C@H](O)[C@H]3O)c(O)c2)oc2cc(O)cc(O)c12	/	/	/	-15.0%[60.1 µM]	/	/
CC1=CC(c2ccccc2)n2nc(N3C(=O)c4ccccc4C3=O)nc2N1 (stereo unspecified)	-15.6%	6.8%	-19.4%	44.7µM*	-13.5%[57.1 µM]	/
O=C(N/N=C/c1ccc(O)cc1O)c1ccc(NC(=O)C2CCCCC2)cc1	-5.1%	?	35.5µM*	-7.7%	-5.1%[11.6 µM]	-18.8
Cn1c(SCC(=O)Nc2ccc(C(=O)O)cc2)nc2scc(-c3ccccc3Cl)c2c1=O	/	-13.6%	-0.2%	-16.6%	-17.4%	-70.7*
CCOC(=O)c1c(C)sc(-c2c(-c3cc(C)ccc3C)[nH]c3c2c(=O)n(C)c(=O)n3C)c1O	5.62µM*	?	?	-22.7%	/	/
CCn1c(=O)cc(OCC(=O)NCc2ccco2)c2ccccc21	44.7µM*	?	?	-14.5%	-18.0%	0.0
CCc1c(O)cc(=O)n(-c2ccccc2)c1-c1ccccc1	22.4µM*	?	31.6µM*	-16.3%	?	?
COC(=O)C1=C2SC(C)C(=O)N2C(N)=C(C#N)C1c1ccc(OC)c(OC)c1 (stereo unspecified)	53.2%	11.2%	-9.8%	-13.6%	-12.1%	-57.5*
Cc1ccccc1-c1nnnn1C1CCS(=O)(=O)C1 (stereo unspecified)	-29.4%	-17.5%	5.4%	9.4%	-0.3%	-0.2
COc1cc2c(cc1OC)C(COc1ccc3c(C)cc(=O)oc3c1)N(C(=O)c1cccc(C)c1)CC2 (stereo unspecified)	25.5%	-5.7%	-8.1%	-3.1%	/	/
CSc1ncccc1C(=O)NC1CC(C)(C)Cc2c1cnn2-c1ccccc1C (stereo unspecified)	16.2%	22.3%	-26.2%	2.4%	4.0%	-4.7
COc1ccc2[nH]c(C(=O)O)c(CCN3C(=O)c4ccc(C(=O)O)cc4C3=O)c2c1	30.8%	90.1%	-14.7%	-0.8%	-7.2%	-60.3*
CC(C)(C)c1ccc(OCC(=O)NCc2ccco2)c(Br)c1	?	?	44.7µM*	-23.1%	-27.6%	?
COc1ccc(OC)c(N(C)S(=O)(=O)c2cc3c(cc2C)NC(=O)CO3)c1	-20.8%	-4.3%	0.1%	-4.0%	-7.0%	-1.5
CCOc1cc(/C=C2\C(=O)N(CCc3ccc(OC)c(OC)c3)C(C)=C2C(=O)OC)ccc1O	18.5%	13.7%	-9.9%	-5.0%	79.4µM*	1.6
CCCNC(=O)COc1coc(CN2CCN(c3ccc(F)cc3)CC2)cc1=O	2.9%	22.9%	-0.7%	-2.2%	-2.9%	-1.5
COC(=O)c1ccccc1CSc1nsc(/C=C/N(C)C)c1C#N	-29.9%	80.5%	?	-30.3%	-6.7%	-56.9*
CCOc1ccc(C(=O)c2cc([N+](=O)[O-])ccc2Cl)cc1	21.1%	6.7%	-4.2%	-12.4%	-27.2%	1.4
O=C(O)CCCCC1CCSS1 (stereo unspecified)	1.12µM*	19.5%	-0.2%	6.7µM*!	-20.8%	1.2
COc1ccc(NC(=O)CN(C)C(=O)c2cc(-c3ccccc3)nc3ccccc23)cc1	/	0.6%	-14.1%	-8.7%	-7.7%	-3.0
FC(F)(F)c1ccc(Cl)c(NC(=S)NC2CC2)c1	70.9%	16.8%	-20.9%	4.4%	3.1%	4.1
NC(=O)Cc1c[nH]c2cccc(O)c12	3.3%	6.7%	11.6%	-4.1%	8.7%	-6.7

Compound activity as filed in PubChem.
